Experimental data: PubChem BioAssay (NCI)
The panel holds about 83,000 compounds, 20% with a hit somewhere; the sample as a whole holds those more often.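 Method: cells in 96-well plates; compound added at one concentration; 48 h incubation; percent growth measured; values under 10 scored active.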 Calls of active or inactive are those of the source.

These compounds were tested on KM12 colon (assay: NCI-60 one-dose screen, 48 h (100 = growth as untreated, 0 = no growth, -100 = all killed)). Settings: 10 µM unless noted.
For `O=c1cc(-c2ccccc2)oc2c(O)c(O)ccc12`, the growth was 65.3% (inactive).
With `COc1c(C(C)=O)c(OCCCCOc2c(C(C)=O)c(OC)c3ccoc3c2OC)c(OC)c2occc12` the growth was 50.4% (inactive).
For `CNc1cc(C(=O)O)nc(NC)n1`, the growth was 102% (inactive).
For `O=[N+]([O-])c1cc([N+](=O)[O-])c(NN=C(c2ccc(O)cc2)c2ccc(O)cc2)cc1Cl`, the growth was -77.7% (active).
In the case of `NC(=O)c1c(NC(=O)COC(=O)Cc2ccccc2F)sc2c1CCC2`, the growth was 105% (inactive).
`CCCCOC(=O)c1c(C)[nH]c(/C=C2\N=C(c3ccc[nH]3)C=C2OC)c1C` was tested, and the growth was -5.76% (active).
`CC(C)[N+](C)(C)CC(O)COc1cccc2ccccc12` (centres undefined) was tested, and the growth was 96.1% (inactive).
With `CCCCCCCCCCCCNC(=S)N/N=C/c1ccccc1O` the growth was 68.8% (inactive).
In the case of `COCc1nc2ccccc2[nH]1`, the growth was 106% (inactive).
For `CCCCCCCCCCCCCCNC(=O)Nc1ccc(Cl)c(Cl)c1`, the growth was 35.8% (inactive).
For `CCN(CC)CCSC(=O)C(O)(c1ccccc1)C1CCCC1` (centres undefined), the growth was 79.4% (inactive).
With `CCOC(=O)c1c[nH]c2cc(OCC3CC3)c(OCC3CC3)cc2c1=O` the growth was 95.7% (inactive).
For `Cc1cc(NN=C(c2ccc(O)cc2)c2ccc(O)cc2)c([N+](=O)[O-])cc1[N+](=O)[O-]`, the growth was 37.7% (inactive).
With `Nc1nnc(CSc2nnc3n(Cc4ccccc4)c(=O)c4c5c(sc4n23)CCCC5)s1` the growth was 121% (inactive).
In the case of `N#Cc1c(Cl)nc(SCC2CO2)nc1-c1ccccc1` (centres undefined), the growth was 110% (inactive).
With `O=C(C[n+]1ccn(CC(OCc2ccc(Cl)cc2Cl)c2ccc(Cl)cc2Cl)c1)c1ccc(F)cc1` (centres undefined) the growth was -89.1% (active).
In the case of `O=C(O)CSCc1nnc2n(Cc3ccccc3)c(=O)c3c4c(sc3n12)CCCC4`, the growth was 109% (inactive).
`COc1ccc(OC)c([N+](=O)[O-])c1C(=O)CNC(C)=O` was tested, and the growth was 106% (inactive).
`COc1ccc2c3ccnc(C(F)(F)F)c3n(CCCCN)c2c1` was tested, and the growth was 54.8% (inactive).
